# PubChem BioAssay
# Unmarked numbers belong to inactive results. The rule behind the calls is not given here.
# Target: Pantothenate synthetase (Mycobacterium tuberculosis (strain ATCC 25618 / H37Rv)) (UniProt P9WIL5)
# Test: Coupled enzyme confirmation of inhibitors against recombinant Mtb PanC (AID 375);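 note: 0% = full reaction with vehicle and 100% = no enzyme background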
# Settings: coupled enzyme assay; at 10 µM, hits give high values
# Pantothenate synthetase (Mycobacterium tuberculosis (strain ATCC 25618 / H37Rv)), sequence (P9WIL5 whole entry, looked up): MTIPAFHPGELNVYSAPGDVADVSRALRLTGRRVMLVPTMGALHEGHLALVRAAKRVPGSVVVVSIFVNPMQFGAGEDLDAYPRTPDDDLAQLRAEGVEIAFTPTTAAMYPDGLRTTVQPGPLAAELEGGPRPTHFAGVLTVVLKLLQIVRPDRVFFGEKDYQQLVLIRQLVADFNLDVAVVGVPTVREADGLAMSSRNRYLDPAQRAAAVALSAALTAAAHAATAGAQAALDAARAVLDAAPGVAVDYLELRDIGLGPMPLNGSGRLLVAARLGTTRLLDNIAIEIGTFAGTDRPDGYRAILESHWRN
row,Compound,inhibition
1,c1cncc(C2Nc3ccccc3-c3nc4ccccc4n32)c1 (stereo not given),7%
2,COc1ccc(CN(C)CC(=O)c2c(N)n(Cc3ccccc3)c(=O)n(C)c2=O)c(OC)c1,0%
3,CC(C)CC1NC(=O)N(CC(=O)N2CCN(S(=O)(=O)c3ccc(Cl)cc3)CC2)C1=O (stereo not given),0%
4,CSC1=C(C#N)C(c2ccc(C)cc2)C2=C(CCCC2=O)N1 (stereo not given),0%
5,O=C(Nc1nccs1)c1ccc(COc2ccccc2Br)o1,0%
6,Fc1cccc2sc(Nc3nnc(-c4ccco4)o3)nc12,8%
7,CS(=O)(=O)Nc1ccc(C(=O)NCc2ccc3c(c2)OCO3)cc1,4%
8,Cc1[nH]nc2c1C(CCc1ccccc1)C(C#N)=C(N)O2 (stereo not given),0%
9,CC(=O)c1c(NCCc2ccccc2)cc(C)oc1=O,0%
10,CCOC(=O)C(NC(=O)Nc1ccccc1)(OCC)C(F)(F)F (stereo not given),0%
11,CC(=O)Nc1ccc(S(=O)(=O)n2cnc(C)c2)cc1,3%
12,COc1cccc(Cn2c(-c3nonc3N)nc3ccccc32)c1,0%
13,CCCCCCNC(=O)c1c(N)n(/N=C/c2ccco2)c2nc3ccccc3nc12,5%
14,O=C(Cn1nnc(-c2ccc(S(=O)(=O)N3CCCC3)cc2)n1)NCC1CCCO1 (stereo not given),0%
15,COc1cccc(N2CCN(c3ncnc4c3[nH]c3ccc(F)cc34)CC2C)c1 (stereo not given),0%
16,COc1ccc(S(=O)(=O)Nc2cccc(C)n2)c2ccccc12,2%
17,COc1ccc(N2C(=O)C3CCCN3C2c2ccc(F)cc2)cc1Cl (stereo not given),1%
18,COc1ccc(-n2ncc3c(N4CCN(c5cccc(C)c5C)CC4)ncnc32)cc1,0%
19,O=c1c2[nH]c3ccc(Cl)cc3c2ncn1Cc1ccccn1,0%
20,COc1ccc(CCNS(=O)(=O)c2ccc3c(c2)OCCO3)cc1,0%

row,Compound,inhibition
1,O=C(CSc1ccc(Cl)cc1)OCc1nnc(-c2ccccc2)o1,1%
2,Cc1ccc(-c2nnnn2CS(=O)(=O)c2ccccc2)cc1,0%
3,CCOC(=O)c1ccc2ncc(C(=O)OCC)c(NCCN(C)C)c2c1,0%
4,CCCCc1cc(=O)oc2cc(OCC(=O)N(CC)CC)c(Cl)cc12,0%
5,COCCn1c(C23CC4CC(CC(C4)C2)C3)n[nH]c1=S,0%
6,CN1CCC(=C2c3ccccc3CC(=O)c3sccc32)CC1,2%
7,CCN(CC)CCCN1C(=O)C(=O)/C(=C(/O)c2ccccc2)C1c1ccccn1 (stereo not given),0%
8,Cc1ccc(NC2c3ncccc3C(=O)N2C2CCCCC2)cc1C (stereo not given),0%
9,O=C(Nc1ccc2c(c1)nc1n2CCSC1)c1ccccc1,0%
10,COc1cccc(OCc2nnc(SCC(=O)OCc3ccccc3)o2)c1,0%
11,CCOC(=O)c1c(N)sn(-c2ccccc2)c1=S,5%
12,O=C(c1nn2cccnc2c1Cl)N1CCN(c2ccccc2)CC1,6%
13,COc1ccc(CCn2c(=N)c(C(=O)NCc3ccco3)cc3c(=O)n4ccccc4nc32)cc1,0%
14,Cc1cc2ccccc2n1CCNC(=O)C1CC1,1%
15,COC(=O)c1cccc(NC(=O)CN2CCN(Cc3ccccc3)CC2)c1,2%
16,COCc1cc(C)nc(Nc2ccc(C)cc2C)c1C#N,0%
17,Cc1cc2cc(CNC(=O)c3ccc4c(c3)OCO4)ccc2[nH]1,0%
18,c1ccc(Cn2nnnc2C(c2ccccn2)N2CCOCC2)cc1 (stereo not given),0%
19,CCn1c(Cc2ccc(OC)cc2)nnc1SCC(=O)Nc1cccc(C(=O)OC)c1,5%
20,CCN(CC)C(=O)c1ccc(NS(=O)(=O)c2ccccc2)cc1,0%
